Screening data (PubChem)
In the library only some 1.7% were active in any assay of this set; here they are far more common.
SSB-PriA inh: inhibitors of Klebsiella pneumoniae PriA binding to SSB C-terminal tail, primary screen, biochemical, AlphaScreen; PriA–SSB C-terminal tail interaction (Klebsiella pneumoniae); AlphaScreen SSBct-PriA binding, biotinylated peptide; inhibition, % at 33 µM; actives 0.6% (n = 430,000); AID 1272365, 2023; in the data active means inhibition mostly above about 37%, no sharp cut-off; inactive means mostly below about 20%;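 further: plate controls were negative control peptide for no effect and reference peptide for full effect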
SARS 3CLpro inh: SARS-CoV 3CLpro protease inhibitors, primary screen, biochemical, quenched FRET; recombinant SARS-CoV 3CLpro, quenched FRET peptide cleavage; inhibition, % at 6 µM; actives 0.14% (n = 290,000); in the data active means inhibition above about 12%
CCHF vOTU inh: CCHFV vOTU protease inhibitors, primary screen, biochemical, Pep-AMC substrate, fluorescence. Crimean-Congo hemorrhagic fever virus L polyprotein viral ovarian tumor (vOTU) protease …. inhibition, % at 11.5 µM. actives 0.55% (n = 370,000). AID 651958, 2012; in the data active means inhibition above about 30%; further: 0% = vehicle wells with enzyme and 100% = no enzyme wells
VHR inh abs: VHR1 phosphatase inhibitors, primary screen, biochemical, absorbance, uHTS; inhibition, % at 13.3 µM; AID 1654, 2009; actives 0.52% (n = 290,000); recombinant VHR phosphatase, pNPP absorbance; in the data active means inhibition above about 50%
Target sequence (P51452 whole entry, looked up): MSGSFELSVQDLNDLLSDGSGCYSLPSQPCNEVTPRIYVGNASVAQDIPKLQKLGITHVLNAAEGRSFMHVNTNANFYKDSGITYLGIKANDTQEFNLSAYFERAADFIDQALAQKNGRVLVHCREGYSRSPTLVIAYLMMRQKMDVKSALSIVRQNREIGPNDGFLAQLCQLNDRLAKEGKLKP
RecA splice inh: Mtb RecA intein splicing inhibitors, primary screen, biochemical, fluorescence, HTS. cell-free RecA intein splicing. inhibition, % (concentration not given with the values). actives 0.75% (n = 290,000). AID 2221, 2009; in the data active means inhibition above about 30%;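 further: 0% = vehicle wells and 100% = reference inhibitor control wells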
Numbers without * were called inactive.

What do the screens show for `CCN(Cc1ccccc1)S(=O)(=O)c1ccc(C(=O)N(CCCN(C)C)c2nc3cc4c(cc3s2)OCCO4)cc1`?
SSB-PriA inh: 47*; CCHF vOTU inh: 21; RecA splice inh: 7

Results for Cc1c(C(=O)N2CCN(C(=O)c3ccco3)CC2)oc2c(Cl)cccc12 ?
SSB-PriA inh: -8; CCHF vOTU inh: -4; RecA splice inh: 2

What do the screens show for `CC1(C)CC(CCNS(=O)(=O)c2ccccc2)(c2ccccc2)CCO1` (centres undefined)?
SSB-PriA inh: -20; SARS 3CLpro inh: -3; CCHF vOTU inh: -14; VHR inh abs: -14; RecA splice inh: 3

How did O=C(CSc1ncnc2c1nnn2Cc1ccc(F)cc1)NCC1CCCO1 (centres undefined) do in these assays?
SSB-PriA inh: -10; SARS 3CLpro inh: 2; CCHF vOTU inh: -6; VHR inh abs: 14; RecA splice inh: 39*

What do the screens show for `CN1CCN(c2oc(COc3ccc(-c4ccccc4)cc3)nc2C#N)CC1`?
SSB-PriA inh: 60*; SARS 3CLpro inh: 4; CCHF vOTU inh: 3; VHR inh abs: 10; RecA splice inh: 6

Results for COc1ccc(N2CCN(c3oc(-c4ccc(OC)c(OC)c4)nc3C#N)CC2)cc1 ?
SSB-PriA inh: -7; SARS 3CLpro inh: 6; CCHF vOTU inh: 10; VHR inh abs: 16; RecA splice inh: 1

How did O=C(CCS(=O)(=O)c1ccccc1)Nc1ccccn1 do in these assays?
SSB-PriA inh: 16; SARS 3CLpro inh: -6; CCHF vOTU inh: 9; VHR inh abs: 60*; RecA splice inh: -7

How did Cc1ccc(N(C(=O)CCc2ccccc2)[C@@H]2C=CS(=O)(=O)C2)cc1C do in these assays?
SSB-PriA inh: -13

What do the screens show for `Cc1ccc(Cl)cc1OCC(=O)NCCOC(=O)Nc1sc(=S)n(C)c1C`?
SSB-PriA inh: -4; SARS 3CLpro inh: -3; CCHF vOTU inh: 2; VHR inh abs: 55*; RecA splice inh: -4

What do the screens show for `NC(=O)c1cc(C2CCCCN2C(=O)CSc2c[nH]c3ccccc23)[nH]n1` (centres undefined)?
SSB-PriA inh: -10

What do the screens show for `Cc1ccccc1NC1=CC(=NS(=O)(=O)c2ccc(C(=O)O)cc2)c2ccccc2C1=O`?
SSB-PriA inh: 17

Results for Clc1ccc(CCNc2nc3ccccc3n3nnnc23)cc1 ?
SSB-PriA inh: -8; SARS 3CLpro inh: -8; CCHF vOTU inh: -3; VHR inh abs: 50*; RecA splice inh: 0

Results for Cc1c(Cl)cccc1NC(=O)C(C)Oc1cccc(Br)c1 (centres undefined) ?
SSB-PriA inh: -12

Results for O=C(O)c1ccc(/C=C(\c2nc3ccccc3[nH]2)c2nc3ccccc3s2)cc1 ?
SSB-PriA inh: 0; SARS 3CLpro inh: 2; CCHF vOTU inh: 18; VHR inh abs: 0; RecA splice inh: 39*

Results for COc1cc(CNCCc2c[nH]c3ccccc23)ccc1OCc1ccccc1F ?
SSB-PriA inh: 38*; SARS 3CLpro inh: 0; CCHF vOTU inh: 0; VHR inh abs: 17; RecA splice inh: 10

Results for COCc1ccc(CN2CCC(N3CCC(C(=O)N4CCCC4)CC3)CC2)o1 ?
SSB-PriA inh: 0; SARS 3CLpro inh: 3; CCHF vOTU inh: 5; VHR inh abs: 52*; RecA splice inh: -2

What do the screens show for `COc1ccc(C2C(C#N)=C(N)Oc3n[nH]c(-c4ccccn4)c32)c(OC)c1OC` (centres undefined)?
SSB-PriA inh: 70*; SARS 3CLpro inh: 3; CCHF vOTU inh: -10; VHR inh abs: -18; RecA splice inh: 13

How did CCc1cccc(CC)c1NC(=O)c1ccc([N+](=O)[O-])cc1Cl do in these assays?
SSB-PriA inh: 12

How did CN(CC1CCCO1)S(=O)(=O)c1ccc(C(=O)Nc2nc(-c3ccccn3)cs2)cc1 (centres undefined) do in these assays?
SSB-PriA inh: 44*; SARS 3CLpro inh: -4; VHR inh abs: -5

What do the screens show for `CN(C)C(=O)CSc1nc(-c2ccccc2)c(-c2ccccc2)o1`?
SSB-PriA inh: 7; SARS 3CLpro inh: 4; CCHF vOTU inh: 10; VHR inh abs: 51*; RecA splice inh: -1

Results for CCn1cc(Br)c(C(=O)Nc2ccccc2C(=O)OC)n1 ?
SSB-PriA inh: -11; SARS 3CLpro inh: 5; CCHF vOTU inh: 3; VHR inh abs: 10; RecA splice inh: 4

What do the screens show for `Clc1ccc(C2=C3CCCCn4c(-c5ccccc5)c[n+](c43)C2)cc1`?
SSB-PriA inh: 11; SARS 3CLpro inh: 3; CCHF vOTU inh: -40; VHR inh abs: 21; RecA splice inh: 33*

How did COc1ccccc1NS(=O)(=O)c1cc(NC(=O)c2sccc2C)ccc1N1CCCC1 do in these assays?
SSB-PriA inh: 7; SARS 3CLpro inh: 3; CCHF vOTU inh: -3; VHR inh abs: 53*; RecA splice inh: 3

What do the screens show for `COc1cccc(NC2=Nc3cccc4cccc2c34)c1`?
SSB-PriA inh: 41*; SARS 3CLpro inh: 3; CCHF vOTU inh: 1; VHR inh abs: 17; RecA splice inh: 1

Results for Cc1cc(NC(=O)CSc2nc3sc(C)c(C)c3c(=O)n2-c2ccccc2)no1 ?
SSB-PriA inh: -18

What do the screens show for `O=C(Nc1nccs1)c1c(O)c2cccc3c2n(c1=O)CCC3`?
SARS 3CLpro inh: -8; CCHF vOTU inh: 5; VHR inh abs: 56*; RecA splice inh: -2

Results for Cn1c(=O)c2[nH]c(CCC3CCCC3)nc2n(C)c1=O ?
SSB-PriA inh: 0; CCHF vOTU inh: -8

Results for CC(=O)N/C(=C\c1ccccc1)C(=O)OCC(=O)NC1CCCC1 ?
SSB-PriA inh: -6; SARS 3CLpro inh: 3; CCHF vOTU inh: -4; VHR inh abs: 58*; RecA splice inh: 0

How did CN1CCN(c2ccc([N+](=O)[O-])c(N3CCCC3)c2)CC1 do in these assays?
SSB-PriA inh: 58*

What do the screens show for `CC(=O)NC(Cc1cc(C)ccc1C)C(=O)N1CCN(C(=O)c2ccc([N+](=O)[O-])cc2)CC1` (centres undefined)?
SSB-PriA inh: 8; SARS 3CLpro inh: 1; CCHF vOTU inh: 7; VHR inh abs: 54*; RecA splice inh: 1

What do the screens show for `COc1ccc(Cl)cc1-n1c(-c2ccccc2)cn2c3c(=O)[nH]c(=O)n(C)c3nc12`?
SSB-PriA inh: 1

What do the screens show for `COc1cc(C(=O)Nc2nc(-c3ccc(C(C)C)cc3)cs2)cc(OC)c1OC`?
SSB-PriA inh: -13

Results for COc1cc(OC)cc(C(=O)Nc2ccc(Nc3ccccc3)cc2)c1 ?
SSB-PriA inh: 45*; SARS 3CLpro inh: 0; CCHF vOTU inh: 3; VHR inh abs: 13

How did COc1ccc(Cl)cc1NC(=O)Cn1c(=O)n(Cc2nc(-c3ccccc3)no2)c(=O)c2ccccc21 do in these assays?
SSB-PriA inh: -16

How did Clc1cccc(-c2nc(-c3ccccn3)no2)c1 do in these assays?
SSB-PriA inh: -18; SARS 3CLpro inh: 2; CCHF vOTU inh: 2; VHR inh abs: 26; RecA splice inh: 5

What do the screens show for `CCOc1ccc(/C=N/NC(=O)CN2CCCCC2)cc1OCC`?
SARS 3CLpro inh: -3; CCHF vOTU inh: -3; VHR inh abs: 54*; RecA splice inh: 4

What do the screens show for `COc1ccc(C(=O)NC[C@@H](c2ccc(C)cc2)N2CCOCC2)c(OC)c1`?
SSB-PriA inh: -2

Results for Oc1c(N=Nc2ccccn2)ccc2ccccc12 ?
SSB-PriA inh: 49*; SARS 3CLpro inh: -1; CCHF vOTU inh: 3; VHR inh abs: 26; RecA splice inh: 7

How did Cn1ccnc1SCC1CCN(C(=O)c2ccsc2)CC1 do in these assays?
SSB-PriA inh: -6
